Reference: PubChem BioAssay (NCI)
Values joined by “and” are separate entries in the source; they are usually repeats but may differ in a detail not shown here. Identical values can stand only once. This is part of a sample that, as a whole, favours compounds with a hit. Of some 83,000 tested, about 20% had one in any assay.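 How to read the values: 0–100, growth inhibition (40 = 60% inhibited); 0, no net growth; -100 to 0, cell death (-40 = 40% of starting cells died; -100 = all dead).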 Values without a mark were called inactive. Active and inactive are the calls of the source.

System: HCC-2998 colon
Assay: NCI-60 one-dose screen, 48 h (100 = growth as untreated, 0 = no growth, -100 = all killed)
Conditions: 10 µM
Protocol: Growth inhibition of the HCC-2998 human tumor cell line is measured as a screen for anti-cancer activity. Cells are grown in 96 well plates and exposed to the test compound for 48 hours. Compounds are tested at a single concentration, which is 10^-5 M for most compounds. The reported endpoint is percent growth (GI% or GIPRCNT), where numbers from 0 - 100% represent growth inhibition, and numbers from -100% - 0 represent cell death. For example, a value of 40 represents 60% growth inhibition. A value of 0 means no net growth occurred over the course of the experiment. A value of -40 indicates 40% of cells at the beginning of the experiment died by the end of the experiment. A value of -100 means all cells are dead at the end of the experiment.
NCI-60 Human Tumor Cell Lines Screen was performed using the standard one-dose NCI protocol, which is described in more detail at https://dtp.cancer.gov/discovery_development/nci-60/default.htm.
Compounds with GIPRCNT values below 10 were considered active. Activity score was based on GIPRCNT using the following formula: […]
Score is 0 for GIPRCNT values of 100 or above, 50 for GIPRCNT values of 0, and 100 for GIPRCNT values of -100.

SMILES	growth
O=C(Nc1cccc(Br)c1)Oc1cccc2cccnc12	98.2%
O=C(O)c1c(Cl)c(Cl)c(Cl)c(Cl)c1-c1c2cc(I)c(=O)c(I)c-2oc2c(I)c(O)c(I)cc12	110% and 106% and 113%
O=C(Nc1c(Cl)cccc1Cl)Oc1cccc2cccnc12	93.4%
CN(C)C(=O)c1ccc(SC(=S)NCc2ccccc2)cc1	104%

Same assay, conditions: 10 µM unless noted

SMILES	growth
N#CSCC(=O)c1ccc(Cl)cc1	-19.5% (active)
CN1c2ccccc2C(C)(C)C12C=Cc1cc(O)ccc1O2 (stereo not given)	83.2%
COc1cc(/C=C(/C)C[N+](=O)[O-])ccc1O	102%
CCN1/C(=C\c2cc[n+](CC)c3ccccc23)C=Cc2ccccc21	23%
C=CCOc1ccc(N=NC(C#N)C#N)cc1	101%
O=C(Nc1ccc(F)cc1)ON=C1CCCCC1	106% [100 µM]
COC(=O)c1nc(=S)[nH]c(C(=O)OC)c1C(=O)c1ccc2ccccc2c1	113%
CCCCCCCCCCCCCCCC[N+](C)(CCO)Cc1cnc[nH]1 (stereo not given)	-70.5% (active)
CCC(CCCN(CC)CCc1ccccc1)OC(=O)c1cc(OC)c(OC)c(OC)c1 (stereo not given)	96.4%
CCN(CC)CC(C)(C)C(=O)/C=C/c1ccc(Cl)c(Cl)c1	-65.2% (active)
CCCCCC(CCCCC)C(=O)O	119%
CC(=Nc1ccc(N(C)C)cc1)c1ccccc1	58.2%
CN(C)c1ccc(N=Nc2cccc3ccccc23)cc1	69.2%
COc1ccc(N=N/N=c2\sc3cc(OC)ccc3n2C)cc1	102%
CC1=CC(O)C2CC1C2(C)C (stereo not given)	95.4% and 112%
CCOc1ccc(-c2nc3ccc(-c4nc5ccc(N6CCN(C)CC6)cc5[nH]4)cc3[nH]2)cc1	-95.3% (active)

SMILES	growth
N#Cc1ccc([N+](=O)[O-])o1	117%
S=C(N/N=C/c1ccccn1)Nc1ccccn1	25.2%
C/C=C1\SC(=S)NC1=O	85%
CC(C)(C)c1ccc(O)c(C2CCCCC2)c1	111%
Oc1c(Br)cc(Cl)cc1C(c1cc(Cl)cc(Br)c1O)C(Cl)(Cl)Cl	16.9%
O=C(CC1(O)C(=O)Nc2c(Cl)ccc(Cl)c21)c1ccc(Cl)cc1Cl (stereo not given)	110%
Cc1ccc(C(=Nc2ccccc2)N=P(c2ccccc2)(c2ccccc2)c2ccccc2)cc1	-71.6% (active)
COc1ccc2nc3cc(Cl)ccc3c(NCCNc3c4ccc(Cl)cc4nc4ccc(OC)cc34)c2c1	-82.2% (active)
Cc1cc(N)c2ccccc2[n+]1CCCCCCCCCC[n+]1c(C)cc(N)c2ccccc21	0.513% (active)
CCCCCCCCCCCCCCCCN(CC)CC	-97.1% (active)
CC(=O)Nc1cccc2cc(O)ccc12	115% and 108% and 95%
Oc1c(Br)c(Br)c(O)c(Br)c1Br	128%
C[N+](C)=c1ccc2nc3c(cc(NCCCNc4cc5oc6cc(=[N+](C)C)ccc-6nc5c5ccccc45)c4ccccc43)oc-2c1	23.7%
CCOC(=O)/C(=C\c1ccc(-c2ccccc2)cc1)C(C)=O	95.2%
CN(C)c1ccc(/C=N/N=C(\C#N)[S][Sn]([Cl])([c]2ccccc2)[c]2ccccc2)cc1	63.5%
CCN(CC)CCOc1ccc(-c2nc3cc(Cl)ccc3s2)cc1	-97.2% (active)

Same assay, conditions: 100 µM

SMILES	growth
O=C(Nc1cccc(Br)c1)Oc1cccc2cccnc12	59.9%
O=C(O)c1c(Cl)c(Cl)c(Cl)c(Cl)c1-c1c2cc(I)c(=O)c(I)c-2oc2c(I)c(O)c(I)cc12	-7.72% (active)
O=C(Nc1c(Cl)cccc1Cl)Oc1cccc2cccnc12	42.2%
CN(C)C(=O)c1ccc(SC(=S)NCc2ccccc2)cc1	-78.3% (active)
